In all, about 190,000 compounds went through this assay and about 930 (0.49%) were called active.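 The calls were made as follows: active = z-score of insulin promoter reporter brightness in nuclei below -3 at 5 µM, with at least 500 cells counted; inconclusive = wells with under 500 cells, flagged as toxic or sparse; inactive = the rest.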 This is one part of the list. Measured potencies and affinities stand elsewhere.
Assay: insulin promoter down-regulators in MIN6 cells, imaging, high-content screening, mouse beta cells (AID 1628)
Details: MIN6 insulin promoter GFP reporter, at 5 µM, stronger effect = lower value

Structure (SMILES)	z-score
CCOCCCNc1nc2c(C)cccn2c(=O)c1/C=C1\SC(=S)N(C(C)CC)C1=O (centres undefined)	17.6 (inactive)
Cc1cc(C)nc(N2CCC(C(=O)Nc3ccc4c(c3)OCCO4)CC2)n1	3.37 (inactive)
CCC(c1nnnn1Cc1ccco1)N(Cc1ccccc1OC)Cc1cc2cc(C)ccc2[nH]c1=O (centres undefined)	-4.61 (active)
O=C(OCCN1C(=O)c2cccc3c(N4CCOCC4)ccc(c23)C1=O)c1ccc(Cl)cc1Cl	3.13 (inactive)
Cc1nn(-c2ccccc2)c(N2CCCC2)c1/C=N/n1cnc2scc(-c3ccccc3)c2c1=O	-3.26 (active)
O=C(OCC(=O)N1CCN(c2ccccc2)CC1)c1cccc(Cl)c1	1.29 (inactive)
Cc1ccccc1N=Nc1c(C)[nH]n(C(N)=S)c1=O	-9.54 (active)
CCC(C)(C)C1CCc2c(sc(NC(=O)c3cccs3)c2C(N)=O)C1 (centres undefined)	-3.17 (active)
CCn1c(Cn2nnc(-c3ccccc3)n2)nnc1SCC(=O)Nc1ccc(C(C)=O)cc1	4.86 (inactive)
Cc1cc(C)n(-c2ccc(C(=O)OCC(=O)N(CC(C)C)C3CCS(=O)(=O)C3)cc2)n1 (centres undefined)	3.33 (inactive)
CSc1nc(-c2ccco2)nn1C(=O)c1ccco1	-6.58 (active)
C/C(=N\NC(=O)c1cccc(N/N=C(\C)c2cc(O)ccc2O)c1)c1cc(O)ccc1O	-4.19 (active)
CCCCCCc1cc2cc(-c3nnc(-c4cc(OC)c(OC)c(OC)c4)o3)c(=O)oc2cc1O	9.96 (inactive)
Cc1nc2ccccn2c1P(=O)(N1CCCCC1)N1CCCCC1	0.76 (inactive)
Cc1cc2nc3c(=O)n(C4CCCCC4)c(=O)[nH]c3nc2cc1N	7.94 (inactive)
Nc1nonc1C(=O)NCCNCc1ccccc1OCc1ccccc1F	-3.51 (active)
CCCCN(CC)S(=O)(=O)c1ccc(C(=O)N(CCCN(C)C)c2nc3cc(C)cc(C)c3s2)cc1	-3.82 (active)
CC(C)Cn1cc(C(=O)NC2CCN(Cc3ccccc3)CC2)c2c3ccccc3n(C)c2c1=O	-3.06 (active)
CCCC1CC(=O)OC1(C)C(=O)CSc1n[nH]c(-c2ccccc2)n1 (centres undefined)	-5.89 (active)
O=C1c2cccc3c(O)ccc(c23)C(=O)N1Cc1ccccc1	5.05 (inactive)
CCN(CC)c1ccc2cc(C#N)c(=O)oc2c1	4.24 (inactive)
Cc1cccc(NC(=O)C2CCCN(C(=O)NC3CCCCC3)C2)c1C (centres undefined)	-3.03 (active)
O=C(CCn1cccc1)Nc1ccc(OC(F)(F)F)cc1	2.14 (inactive)
COc1ccc(-c2csc(N(CCCN(C)C)C(=O)c3cccs3)n2)cc1	-4.21 (active)

Structure (SMILES)	z-score
CC(=O)CCc1c(C)c2cccc(C)c2[nH]c1=O	-0.43 (inactive)
CCOC(=O)CSc1nc2cc3c(cc2cc1CC)OCCO3	0.81 (inactive)
CC(C)SC1=NC(C)(C)C=C(/C=C/c2ccc(Cl)cc2Cl)N1	3.58 (inactive)
COCCNC(=S)N/N=C(\C)c1ccc2cc(OC)ccc2c1	3.43 (inactive)
CC(C)/C=C1\CC/C(=C\c2ccc(N(C)C)cc2)C1=O	3.08 (inactive)
COC(=O)c1c(NC(=O)CN2CCN(Cc3ccc4c(c3)OCO4)CC2)sc(C)c1C	-5.05 (active)
CCN1C(=O)CSc2ccc(C(=O)NCc3ccccc3OC)cc21	3.1 (inactive)
Cc1cc(/C=C2\SC(=S)NC2=O)c(C)n1-c1ccc(O)cc1	3.66 (inactive)
O=S(=O)(c1ccc(Br)cc1)N1CCN(c2cc(-c3ccccc3)nc3ncnn23)CC1	-6.61 (active)
Cc1ccc(Cn2nnc3c(=O)n(CC(=O)NCc4ccco4)cnc32)cc1	1.28 (inactive)
C(=N\c1nc2ccccc2[nH]1)/c1cccs1	-1.35 (inactive)
CCOc1ccc2[nH]c(=O)c(CN(Cc3cccs3)C(CC)c3nnnn3C(C)(C)CC)cc2c1 (centres undefined)	-3.01 (active)
CC1(C)c2ccccc2N2CC(=O)NC21/C=C/c1ccco1 (centres undefined)	3.29 (inactive)
COC(=O)c1c[nH]n2c(=O)c(Cc3ccc(F)cc3Cl)c(C)nc12	3.42 (inactive)
C=CCN1C(=O)/C(=C/C=C2/N(CC)c3ccc(S(=O)(=O)N(C)C)cc3N2CC)SC1=S	17.1 (inactive)
CCC(/C=C1\Sc2ccc(OC)cc2N1CC)=C\c1sc2ccc(OC)cc2[n+]1CCCS(=O)(=O)[O-]	-3.29 (active)
CCOc1ccccc1-c1c2cc(O)c(=O)cc-2oc2cc(O)c(O)cc12	8.08 (inactive)
COc1cc(N2CCCC2)c(OC)cc1/C=C(/C#N)c1cccc(Br)c1	15.4 (inactive)
CCOc1cc(/C=C/C(=O)Nc2ccc(C(=O)NCCN(CC)CC)cc2)ccc1OCC(C)C	-4.98 (active)
CC(=O)Nc1ccc(C(=O)N/N=C/c2cc(Br)cc(Br)c2O)cc1	-3.57 (active)
CCN(CC)c1ccc(/C=N/Nc2nc(C)cc(C)n2)cc1	-3.23 (active)
O=C(Cc1nc(-c2ccc([N+](=O)[O-])cc2)cs1)Nc1ccccc1	8.58 (inactive)
COc1ccc(C(=O)/C=C/c2ccccc2)c(O)c1	-0.73 (inactive)
Cc1ccc(S(=O)(=O)c2cccc(S(=O)(=O)N3CCCC3)c2)cc1S(=O)(=O)N1CCCC1	3.05 (inactive)

Structure (SMILES)	z-score
S=C(Nc1ccc(Oc2ccc(NC(=S)NC3CCCCC3)cc2)cc1)NC1CCCCC1	-5.62 (active)
CN1CC=C2C(C#N)=C(N)C(C#N)(C#N)[C@H](c3cccs3)[C@H]2C1	10.3 (inactive)
CC(=O)N1CCOCCOCCN(C(C)=O)CCOCC1	2.13 (inactive)
CCn1c(C)[n+](CC)c2ccc(S(=O)(=O)N(C)C)cc21	-3.4 (active)
COC(=O)c1[nH]c2ccc(F)cc2c1NC(=O)CCN1CCN(Cc2ccc3c(c2)OCO3)CC1	-3.4 (active)
COc1ccc(C2=CC(c3ccc(OC)c(OC)c3)n3nnnc3N2)c(OC)c1 (centres undefined)	-3.02 (active)
CCOC(=O)C1C(=O)C=C(c2cccc(NS(C)(=O)=O)c2)CC1c1ccco1 (centres undefined)	-3.47 (active)
CSc1nsc(/C=C/Nc2ccc(C)cc2)c1C#N	3.5 (inactive)
CCc1c(C)nc2ncnn2c1N1CCC(C(=O)NCc2cccc(OC)c2)CC1	-5.78 (active)
COc1ccccc1C(=O)NC(=Nc1nc2ccccc2o1)NC(=O)c1ccccc1OC	-6.44 (active)
COc1ccc(CN(CC2CCC(C(=O)O)CC2)C(=S)Nc2cccc(C)c2)cc1 (centres undefined)	3.65 (inactive)
CCSc1nc2c(c(=O)[nH]c(=O)n2C)n1C	-1.45 (inactive)
Cc1ccc(NC(=O)CCn2cccc2)cc1Cl	3.23 (inactive)
COc1ccccc1NC(=S)N(Cc1ccc(C)cc1)Cc1ccccn1	1.92 (inactive)
Cc1cccc(-c2nnc3sc(-c4ccccc4C)nn23)c1	-3.32 (active)
CCN(CC)C(=O)Oc1cc(=O)n(C)c2ccccc12	-3.24 (active)
CCN(CCCCN1C(=O)c2ccccc2C1=O)c1ccc2c(c1)C(=O)N(C)C2=O	-3.55 (active)
COc1ccc(CCNC(=O)c2cnc3scc(C)n3c2=O)cc1OC	0.78 (inactive)
CCN(CC)c1ccc(/C=C/C(=O)c2ccc(Br)cc2)cc1	8.04 (inactive)
CCOc1ccc2nc(C)cc(Nc3cccc([N+](=O)[O-])c3)c2c1	-3.35 (active)
O=C(CSc1oc(-c2ccco2)nc1S(=O)(=O)c1ccc(F)cc1)NCC1CCCO1 (centres undefined)	0.69 (inactive)
Cc1cc(/C=C2\NC(=S)N(C)C2=O)ccc1N1CCCC1	14.3 (inactive)
CC1CC(C)CN(C(=O)C(NS(=O)(=O)c2ccc3c(c2)oc(=O)n3C)C(C)C)C1 (centres undefined)	-5.42 (active)
COc1ccc2nc(SCC(C)=O)c(C#N)cc2c1	8.23 (inactive)

Structure (SMILES)	z-score
C/C(=N\Nc1ccc([N+](=O)[O-])cc1)c1cc2ccccc2o1	5.52 (inactive)
Cc1nc(CN(C)C(=O)c2cc(COc3ccc4ncccc4c3)on2)cs1	-5.59 (active)
O=C(O)c1cc(-c2ccncc2)nc2ccc(F)cc12	3 (inactive)
CCc1c(C)nc2ncnn2c1N1CCC(C(=O)Nc2ccc(C)cc2)CC1	-5.25 (active)
Cc1noc(C)c1CS(=O)(=O)c1ccc(Br)cc1	3.18 (inactive)
COc1ccc(OCC(=O)Nc2ccccc2C(=O)N2CCOCC2)cc1	1.77 (inactive)
CC(C)=CCc1c2c(c3occ(-c4ccc(O)cc4)c(=O)c3c1O)C=CC(C)(C)O2	-0.49 (inactive)
Cc1ccc(OCC2Cn3c(nc4c3c(=O)n(C)c(=O)n4C)O2)cc1 (centres undefined)	-6.54 (active)
CC(=O)c1c(C)[nH]c(-c2ccccc2)nc1=S	5.61 (inactive)
O=C(O)c1ccn(COc2ccc(Br)cc2)n1	4.62 (inactive)
Cc1ccc(Nc2nc(Cl)c(C=O)s2)cc1Cl	6.83 (inactive)
O=C(Nc1ccc(S(=O)(=O)N2CCCCC2)cc1)c1ccncc1	-3.68 (active)
COCCN(CCOC)Cc1c(C)[nH]c2c(C)c(C)ccc2c1=O	0.72 (inactive)
CC(C)Cn1c(N)c(C(=O)COC(=O)c2ccc3c(c2)OCCO3)c(=O)n(C)c1=O	-4.98 (active)
O=C(N/N=C/c1cc(Br)ccc1O)Nc1ccccc1	-4.87 (active)
COC(=O)c1ccccc1NC(=O)Cn1cnc2cc(C)c(C)cc21	-3.24 (active)
COc1cc(C(=O)Oc2ccccc2/C=N/NC(=O)c2ccc(C)c(Cl)c2)cc(OC)c1OC	-5.2 (active)
COC(=O)CSc1nc2ncc(Cl)cc2[nH]1	-4.43 (active)
COC(=O)c1sc(NC(=O)c2ccco2)nc1C	1.53 (inactive)
CN(C)c1ccc(C(=O)c2ccc(N(C)C)c3ccccc23)cc1	-5.22 (active)
CC(C)(CNS(=O)(=O)c1ccc(Cl)cc1)N1CCCCC1	3.62 (inactive)
Cc1ccc([N+](=O)[O-])cc1NC(=O)c1cccs1	3.18 (inactive)

Source: PubChem BioAssay AID1628 (Sanford-Burnham Center for Chemical Genomics, 2009)
